Shown are actives, neighbours in structure and some others; about 11% of the full set was active somewhere.
HCV inh = inhibitors of hepatitis C virus infection. Huh7.5.1 HCVcc-Cre infection, luciferase reporter, 44 h. Potency, µM (series often up to 41.8 µM), for inactives: at the highest dose activity change, negative = inhibition, actives largely listed as inhibitors. actives 3.4% (n = 340,000). AID 651820; also: % is scaled to controls: 0 for no effect and ±100 for the full control effect
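Cells seeded at 1,000/well and cultured 4 h, then compounds added followed by HCVcc-Cre virus (~0.5 moi). After 44 h further culture, luciferase substrate was added, plates held 15 min at room temperature, and luminescence read for 15 sec.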
Vaccinia Venus = vaccinia inhibition (Venus reporter). Potency, µM (highest dose often 36.5 µM), for the others: top-dose activity change, negative = inhibition, actives largely listed as inhibitors. Vaccinia virus Venus reporter expression, fluorescence. actives 0.46% (n = 330,000). AID 720580; calls by dose curve; tested in A549 cells; also: % is scaled to controls: 0 for no effect and ±100 for the full control effect; nearly all actives have a fitted effect of over 30% in size
VACV mCherry inh = inhibitors of vaccinia virus infection (mCherry reporter signal). Vaccinia virus mCherry reporter infection, fluorescence. Potency, µM (doses to about 36.5 µM), inactives show at the top dose activity change, negative = inhibition, hits mostly inhibitors. actives 0.63% (n = 310,000). AID 720579; calls by dose curve; tested in A549 cells; also: % is scaled to controls: 0 for no effect and ±100 for the full control effect; nearly all actives have a fitted effect of over 35% in size
Pf growth 96h = P. falciparum growth inhibition at 96 hour, primary screen for plastid delayed-death inhibitors; AID 504834; P. falciparum luciferase reporter growth, 96 h; Potency, µM (doses to about 28.7 µM), without a hit: top-dose activity change, negative = inhibition, actives largely listed as inhibitors; actives 6.9% (n = 320,000); also: % is scaled to controls: 0 for no effect and ±100 for the full control effect
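Parasite growth measured via integrated firefly luciferase reporter in P. falciparum. Infected erythrocytes at 2% hematocrit, 0.05% parasitemia final were treated 96 hours at 37 C under 5% CO2, and luminescence was read.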
Pf growth 48h = inhibits P. falciparum growth in the first generation, 48 h; P. falciparum luciferase growth in erythrocytes, 48 h; AID 504832; actives 5.9% (n = 310,000); Potency, µM (highest dose often 28.7 µM), inactives show at the top dose activity change, negative = inhibition, hits mostly inhibitors; also: % is scaled to controls: 0 for no effect and ±100 for the full control effect
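Parasite viability was followed by luminescence of a genomically integrated firefly luciferase. Cultures held 0.1% parasitemia at 2% hematocrit (final), incubated under 5% CO2 at 37 C.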
NS1 function inh = blocks influenza NS1 protein function; Potency, µM (top dose mostly 46.1 µM), for the others: at the highest dose activity, positive = more growth; actives 0.4% (n = 270,000); AID 2326; calls by dose curve; also: actives are rising curves; nearly all actives have a fitted effect of over 50% in size
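Compounds were scored for reversing the slow growth caused by influenza A NS1 in S. cerevisiae, measured by optical density at 600 nm. Assay medium contained 2% galactose at pH 6.0; NS1-free yeast of the same strain were the positive control.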
Active calls of the source: *; [ ] = dose if it differs, or a comment. Unless noted, calls follow the shape of the dose curve; as a rule, active = well fitted inhibition curve with a large enough effect; inconclusive = small, poorly fitted or top-dose-only effect, or another doubt; inactive = no such curve, though single readings can be large or run the other way. Potency is read from the fitted curve at half-maximal effect.

What do the screens show for `CN(CC(O)COCc1cccs1)C1CCCCC1` (configuration not stated)?
HCV inh: 3%; Vaccinia Venus: -10%; VACV mCherry inh: -7%[1.46 µM]; Pf growth 96h: 83%; Pf growth 48h: 3%; NS1 function inh: -2%

Results for CCOC(=O)C1(CCOc2ccccc2)CCN(Cc2ccc(NC(C)=O)cc2)CC1 ?
HCV inh: -24%; Vaccinia Venus: -9%; VACV mCherry inh: -11%; Pf growth 96h: 15%; Pf growth 48h: 13µM*; NS1 function inh: 3%

How did CCCOC(=O)c1c(NC(=O)/C=C/c2cnn(C)c2C)sc(C(=O)OCC)c1C do in these assays?
HCV inh: inconclusive; Pf growth 96h: inconclusive; Pf growth 48h: -19%; NS1 function inh: 11%

Results for CCN1CCN(c2ccc(S(=O)(=O)N3CCCCC3)cc2NC(=O)COc2ccc(F)cc2Cl)CC1 ?
HCV inh: inconclusive; Vaccinia Venus: inconclusive; VACV mCherry inh: -14%; Pf growth 96h: inconclusive; Pf growth 48h: 7.4µM*; NS1 function inh: -2%

How did CC(=O)Nc1sc2c(c1C(c1cccc(Cl)c1)N1CCN(CCO)CC1)CCCC2 (configuration not stated) do in these assays?
HCV inh: 0%; Pf growth 96h: -25%; Pf growth 48h: inconclusive; NS1 function inh: -5%

What do the screens show for `Cc1cccc(N2CCN(C(=O)C3CCN(S(=O)(=O)c4c(C)noc4C)CC3)CC2)c1C`?
HCV inh: 13µM*; Vaccinia Venus: -12%; VACV mCherry inh: -15%; Pf growth 96h: inconclusive; Pf growth 48h: inconclusive; NS1 function inh: 13%

How did CCn1c(SCC(=O)OC2CCCCC2)nc2ccccc2c1=O do in these assays?
HCV inh: inconclusive; Vaccinia Venus: -7%; VACV mCherry inh: -12%; Pf growth 96h: -18%; Pf growth 48h: -1%; NS1 function inh: 2%

What do the screens show for `O=C(CN1C(=O)c2cccc3cccc1c23)NC1CCCC1`?
HCV inh: inconclusive; Vaccinia Venus: -8%; VACV mCherry inh: -9%; Pf growth 96h: -17%; Pf growth 48h: 18%; NS1 function inh: 1%

How did O=C(c1cc2c(s1)CCCC2)N1CCN(S(=O)(=O)c2ccccc2C(F)(F)F)CC1 do in these assays?
HCV inh: -8%; Vaccinia Venus: -10%; VACV mCherry inh: -1%; Pf growth 96h: 12µM*; Pf growth 48h: inconclusive; NS1 function inh: -8%

What do the screens show for `COc1ccc(-c2cc(C#N)nc(NN)n2)cc1`?
HCV inh: -13%; Vaccinia Venus: -24%; VACV mCherry inh: -16%; Pf growth 96h: 2.9µM*; Pf growth 48h: inconclusive; NS1 function inh: inconclusive

What do the screens show for `CC1Cc2ccccc2N1S(=O)(=O)c1cccc(C(=O)N2CCN(c3ncccn3)CC2)c1` (configuration not stated)?
HCV inh: inconclusive; Vaccinia Venus: 18%; VACV mCherry inh: 1.6µM*; Pf growth 96h: inconclusive; Pf growth 48h: inconclusive

How did CCCCN(C)C(=O)C1CCN(c2ccc(S(=O)(=O)N3CCOCC3)cc2[N+](=O)[O-])CC1 do in these assays?
HCV inh: inconclusive; Vaccinia Venus: -7%; VACV mCherry inh: -21%; Pf growth 96h: 9.3µM*; Pf growth 48h: inconclusive

How did Cc1ccc(-c2csc3nc(=O)c(C)nn23)cc1 do in these assays?
HCV inh: -4%; Vaccinia Venus: -14%; VACV mCherry inh: -1%; Pf growth 96h: 5.2µM*; Pf growth 48h: 31%; NS1 function inh: -4%

Results for CCC1(CC)C(=O)C(C)(C)C(=O)OC1c1ccccn1 (configuration not stated) ?
HCV inh: -4%; Vaccinia Venus: -9%; Pf growth 96h: -1%[5.75 µM]; Pf growth 48h: 2%; NS1 function inh: 3%

How did Cc1cc(S(=O)(=O)Nc2nc(CN3CCOCC3)nc3sc4c(c23)CCCC4)ccc1F do in these assays?
HCV inh: 7%; Vaccinia Venus: -27%; Pf growth 96h: inconclusive; NS1 function inh: 1%

What do the screens show for `CC(C)(C)C(=O)/C=c1\[nH]c(=O)/c(=C\c2ccc(C#N)cc2)s1`?
HCV inh: inconclusive; Pf growth 96h: -104%; NS1 function inh: -4%

How did O=C(N/N=C(\c1ccccc1)c1cccnc1)c1cccc(F)c1 do in these assays?
HCV inh: inconclusive; Vaccinia Venus: inconclusive; VACV mCherry inh: 3.2µM*; Pf growth 96h: inconclusive; Pf growth 48h: 1.9µM*; NS1 function inh: -110%

How did COC(=O)c1cc(OC)c(OC)cc1NC(=O)c1c(-c2ccccc2Cl)noc1C do in these assays?
HCV inh: -29%; Pf growth 96h: 13%; Pf growth 48h: inconclusive; NS1 function inh: -13%

How did Fc1ccccc1Cn1nnc2c(NCc3ccccn3)ncnc21 do in these assays?
HCV inh: 21%; Vaccinia Venus: -8%; VACV mCherry inh: -11%; Pf growth 48h: -13%; NS1 function inh: -17%

Results for COc1cc2nc(N(CCCN(C)C)C(=O)c3ccc(S(=O)(=O)N4CCc5ccccc54)cc3)sc2cc1OC ?
HCV inh: inconclusive; Vaccinia Venus: -12%; VACV mCherry inh: inactive; Pf growth 96h: inconclusive; Pf growth 48h: inconclusive

Results for CCN1CCN(Cc2nc3ccc([N+](=O)[O-])cc3c(=O)n2-c2ccccc2F)CC1 ?
HCV inh: 5%; Pf growth 96h: 28%; Pf growth 48h: -15%; NS1 function inh: 2%

How did CCCCn1c(CCNC(=O)CCC)nc2ccccc21 do in these assays?
HCV inh: -11%; Vaccinia Venus: 15%; VACV mCherry inh: -17%; Pf growth 96h: 1%; Pf growth 48h: 8%; NS1 function inh: -2%

What do the screens show for `O=C(CSCCO)Nc1ccc(C23CC4CC(CC(C4)C2)C3)cc1`?
HCV inh: 2%; Pf growth 96h: 51%; Pf growth 48h: 215%; NS1 function inh: 11%

Results for COc1cccc(CN2CCC(N(CCc3ccccc3)Cc3ccccc3)CC2)c1OC ?
HCV inh: 11µM*; Vaccinia Venus: inconclusive; VACV mCherry inh: inconclusive; Pf growth 96h: 22%; Pf growth 48h: inconclusive; NS1 function inh: -5%

How did O=S1(=O)N(CCN2CC=C(c3c[nH]c4cc(F)ccc34)CC2)c2cccc3c2N1CCC3 do in these assays?
HCV inh: inconclusive; Vaccinia Venus: -12%; VACV mCherry inh: inactive; Pf growth 96h: 0.93µM*; Pf growth 48h: 1.2µM*; NS1 function inh: inconclusive

Results for COCCN1C(=O)C(=O)/C(=C(/O)c2cccc(OC)c2)C1c1ccncc1 (configuration not stated) ?
HCV inh: 21%; Vaccinia Venus: -9%; VACV mCherry inh: -17%; Pf growth 96h: 21%; Pf growth 48h: 11%; NS1 function inh: -6%
